{
  "source": "PubChem BioAssay (NCATS)",
  "note": "Results filed as inconclusive are left out. Unmarked numbers belong to inactive results. Calls of active or inactive are those of the source. Calls come from the whole dose curve; as a rule, active = well fitted inhibition curve with a large enough effect; inconclusive = small, poorly fitted or top-dose-only effect; inactive = no such curve, though single readings can be large or run the other way. Note: nearly all actives have a fitted effect of over 35% in size. Potency is the fitted concentration of half-maximal effect.",
  "data": [
    {"test": "BET inhibitor-based combinations targeting novel dependencies in MECOM-rearranged (r) AML: SET-2 cell line (AID 2202231);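 for viability: plate controls were DMSO treated cells for no effect and wells without cells for full effect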", "settings": "SET-2 AML cells viability, CellTiter-Glo luminescence, 48 h; viability: active compounds read low, concentration not given here", "in_short": "(§1)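 500 cells/well; 11-pt dose curve; 48 h, standard incubator; CellTiter-Glo luminescence after 15 min RT; DMSO/empty-well normalization; AUC plus Z-AUC (mean-centered within each line).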", "units": {"viability": "%"}, "values": [
      {"compound": "CN(C)C[C@@H]1CCn2cc(c3ccccc32)C2=C(C(=O)NC2=O)c2cn(c3ccccc23)CCO1", "Potency": "8.33 µM (active)"},
      {"compound": "CCNCCc1ccc(CN(CC)c2cc(OC)ccc2[C@@H]2CCc3cc(O)ccc3C2)cc1", "Potency": "9.34 µM (active)"},
      {"compound": "C[C@@]12O[C@@H](C[C@]1(O)CO)n1c3ccccc3c3c4c(c5c6ccccc6n2c5c31)CNC4=O", "Potency": "0.417 µM (active)"},
      {"compound": "CCCc1cc(C(=O)N[C@H](Cc2ccc(-c3cccc(OC(F)(F)F)c3)nc2)C(=O)N[C@@H]2CCNC2)sc1C", "Potency": "20.9 µM (active)"},
      {"compound": "COC(=O)Nc1nc2ccc(C(=O)c3ccccc3)cc2[nH]1", "Potency": "0.833 µM (active)"},
      {"compound": "COc1cc2c(NC3CCN(C)CC3)nc(N3CCCN(C)CC3)nc2cc1OCCCN(C)C", "viability": 112},
      {"compound": "CCS(=O)(=O)N1CCC(C(C)n2c(C)c(C(=O)NCc3c(OC)cc(C)[nH]c3=O)c3ccccc32)CC1", "note": "(stereo not drawn)", "viability": 108},
      {"compound": "CC#CC(=O)N1CC[C@@H](n2c(=O)n(-c3ccc(Oc4ccccc4)cc3)c3c(N)ncnc32)C1", "viability": 83.2},
      {"compound": "O=C(Nc1cnn2ccc(N3CCC[C@@H]3c3cc(F)ccc3F)nc12)N1CC[C@H](O)C1", "viability": 98.9},
      {"compound": "COC(=O)[C@@H]1CC2=CC(=O)CC[C@]2(C)[C@@]23O[C@@H]2C[C@@]2(C)[C@@H](CC[C@@]24CCC(=O)O4)[C@H]13", "viability": 106},
      {"compound": "COc1cc2c3c(n(CCCn4ccnc4)c(=O)c2cc1OC)-c1cc2c(cc1C3=O)OCO2", "Potency": "0.0372 µM (active)"},
      {"compound": "C[C@@H]1COCCN1c1cc(-c2ccnn2C)c2ccnc(-c3ccn[nH]3)c2n1", "Potency": "0.0833 µM (active)"},
      {"compound": "CNC(=O)c1c(C)oc2cc(Oc3ncnc4cc(OC)c(OC)cc34)ccc12", "viability": 116}
    ]},
    {"test": "BET inhibitor-based combinations targeting novel dependencies in MECOM-rearranged (r) AML: OCI-AML3 cell line (AID 2202232);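 for viability (% of control): plate controls were DMSO vehicle wells for no effect and wells without cells for full effect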", "settings": "CellTiter-Glo luminescence, 48 h; Potency: OCI-AML3 viability; series mostly up to 46 µM", "in_short": "as §1", "values": [
      {"compound": "C=CCN1C[C@H](C(=O)N(CCCN(C)C)C(=O)NCC)CC2c3cccc4[nH]cc(c34)C[C@H]21", "note": "(stereo partly drawn)", "Potency": "10.5 µM (active)"},
      {"compound": "COC1CC(C(=O)c2ccc3c(N)ncc(-c4ccc(-c5cnn(C)c5)cc4)c3n2)C1", "note": "(stereo not drawn)", "Potency": "8.33 µM (active)"},
      {"compound": "CCC(C)CNCC(=O)N1CCc2sccc2C1c1cccc(C)n1", "note": "(stereo not drawn)", "Potency": "inactive"},
      {"compound": "COc1ccc2c(c1OC)C(=O)OC2[C@H]1c2c(cc3c(c2OC)OCO3)CCN1C", "note": "(stereo partly drawn)", "Potency": "20.9 µM (active)"},
      {"compound": "C[C@H]1CNCCCN1S(=O)(=O)c1cccc2cncc(F)c12", "Potency": "inactive"},
      {"compound": "CCCC[C@@H](C=O)NC(=O)[C@H](CC(C)C)NC(=O)OCc1ccccc1", "Potency": "13.2 µM (active)"},
      {"compound": "Cc1ccc(NC(=O)NCc2ccc3c(c2)CN(C2CCC(=O)NC2=O)C3=O)cc1Cl", "note": "(stereo not drawn)", "Potency": "0.003 µM (active)"},
      {"compound": "CCOC(=O)C1=C(C)NC(=S)NC1c1cccc(O)c1", "note": "(stereo not drawn)", "Potency": "20.9 µM (active)"},
      {"compound": "CC(=O)NCCCS(=O)(=O)O", "Potency": "inactive"},
      {"compound": "CC(=O)Nc1cc(Oc2ccc3c(nc(Nc4ccc(F)cc4F)n3C)c2C)ccn1", "Potency": "0.934 µM (active)"},
      {"compound": "C[C@@H]1CC(=O)Nc2cccc(-c3ccc4c(c3)c(-c3cnn(C)c3)nn4C)c2N1", "Potency": "6.61 µM (active)"},
      {"compound": "COc1cc2c(cc1OC)CN(CCc1ccc(-n3nnc(-c4cc(OC)c(OC)cc4NC(=O)c4cc(=O)c5ccccc5o4)n3)cc1)CC2", "viability (% of control)": "94.2% [at 0.315 µM]"},
      {"compound": "O=C(O)CNC(=O)c1ncc(-c2cccc(Cl)c2)cc1O", "Potency": "6.61 µM (active)"},
      {"compound": "CCC(=O)O[C@]1(C(=O)CO)CC[C@H]2[C@@H]3CCC4=CC(=O)CC[C@]4(C)[C@H]3CC[C@@]21C", "Potency": "inactive"},
      {"compound": "CCCCCCCOc1ccc(CCC(N)(CO)CO)cc1C(F)(F)F", "Potency": "16.6 µM (active)"},
      {"compound": "CC(C)n1ncnc1-c1cn2c(n1)-c1ccc(O[C@@H](C)C(N)=O)cc1OCC2", "Potency": "2.35 µM (active)"},
      {"compound": "C[C@@H]1C(=O)OC2[C@H](O)[C@]34[C@H]5C[C@@H](C(C)(C)C)[C@]36[C@@H](OC(=O)[C@@H]6O)O[C@@]4(C(=O)O5)[C@]21O", "note": "(stereo partly drawn)", "Potency": "inactive"},
      {"compound": "Fc1cccc(-n2cnc3c(NCc4nc5c(F)c(F)ccc5[nH]4)nc(N4CCOCC4)nc32)c1", "Potency": "0.742 µM (active)"},
      {"compound": "CN1CCN(C(=O)[C@H]2[C@@H](C(=O)O)[C@H]3CC[C@@H]2O3)CC1", "viability (% of control)": "112% [at 8.46 µM]"},
      {"compound": "Cn1cc(/C=C/C(=O)c2cccc(F)c2)cc1/C=C/C(=O)NO", "Potency": "3.32 µM (active)"},
      {"compound": "Cc1c(F)cccc1NC(=O)Nc1ccc(Cl)c(S(=O)(=O)[C@H]2CCCNC2)c1O", "Potency": "inactive"},
      {"compound": "C[C@H]1CC2[C@@H]3CCC4=CC(=O)C=C[C@]4(C)[C@@]3(F)[C@@H](O)C[C@]2(C)[C@@]1(O)C(=O)CO", "note": "(stereo partly drawn)", "Potency": "inactive"},
      {"compound": "Cc1ccc(C(=O)N(CCCN)[C@@H](c2nc3cc(Cl)ccc3c(=O)n2Cc2ccccc2)C(C)C)cc1", "Potency": "0.0295 µM (active)"},
      {"compound": "C[C@]12CCC3=C4CCC(=O)C=C4CC[C@H]3[C@@H]1CC[C@@]2(O)CC#N", "Potency": "inactive"},
      {"compound": "c1ccc2[nH]c(-c3cscn3)nc2c1", "Potency": "inactive"},
      {"compound": "C[C@H](NC(=O)c1c(N)nn2cccnc12)c1cc2cccc(C#Cc3cnn(C)c3)c2c(=O)n1-c1ccccc1", "Potency": "0.0512 µM (active)"},
      {"compound": "Cc1c(C(=O)Nc2ccc(Oc3ccnc4[nH]cc(-c5ccccc5)c34)c(F)c2)c(=O)n(-c2ccc(F)cc2)n1C", "Potency": "20.9 µM (active)"},
      {"compound": "CN(C)C[C@@H]1CCn2cc(c3ccccc32)C2=C(C(=O)NC2=O)c2cn(c3ccccc23)CCO1", "Potency": "20.9 µM (active)"},
      {"compound": "CCNCCc1ccc(CN(CC)c2cc(OC)ccc2[C@@H]2CCc3cc(O)ccc3C2)cc1", "Potency": "6.61 µM (active)"},
      {"compound": "C[C@@]12O[C@@H](C[C@]1(O)CO)n1c3ccccc3c3c4c(c5c6ccccc6n2c5c31)CNC4=O", "Potency": "0.417 µM (active)"},
      {"compound": "CCCc1cc(C(=O)N[C@H](Cc2ccc(-c3cccc(OC(F)(F)F)c3)nc2)C(=O)N[C@@H]2CCNC2)sc1C", "Potency": "20.9 µM (active)"},
      {"compound": "COC(=O)Nc1nc2ccc(C(=O)c3ccccc3)cc2[nH]1", "Potency": "0.59 µM (active)"},
      {"compound": "COc1cc2c(NC3CCN(C)CC3)nc(N3CCCN(C)CC3)nc2cc1OCCCN(C)C", "Potency": "inactive"},
      {"compound": "CCS(=O)(=O)N1CCC(C(C)n2c(C)c(C(=O)NCc3c(OC)cc(C)[nH]c3=O)c3ccccc32)CC1", "note": "(stereo not drawn)", "Potency": "inactive"},
      {"compound": "CC#CC(=O)N1CC[C@@H](n2c(=O)n(-c3ccc(Oc4ccccc4)cc3)c3c(N)ncnc32)C1", "Potency": "inactive"},
      {"compound": "O=C(Nc1cnn2ccc(N3CCC[C@@H]3c3cc(F)ccc3F)nc12)N1CC[C@H](O)C1", "Potency": "inactive"},
      {"compound": "COC(=O)[C@@H]1CC2=CC(=O)CC[C@]2(C)[C@@]23O[C@@H]2C[C@@]2(C)[C@@H](CC[C@@]24CCC(=O)O4)[C@H]13", "Potency": "inactive"},
      {"compound": "COc1cc2c3c(n(CCCn4ccnc4)c(=O)c2cc1OC)-c1cc2c(cc1C3=O)OCO2", "Potency": "0.0372 µM (active)"},
      {"compound": "C[C@@H]1COCCN1c1cc(-c2ccnn2C)c2ccnc(-c3ccn[nH]3)c2n1", "Potency": "0.0525 µM (active)"},
      {"compound": "CNC(=O)c1c(C)oc2cc(Oc3ncnc4cc(OC)c(OC)cc34)ccc12", "Potency": "inactive"}
    ]}
  ]
}
